# Screening results: PubChem, National Center for Advancing Translational Sciences (NCATS)
# DT40 TDP1 no CPT: qHTS for Inhibitors of human tyrosyl-DNA phosphodiesterase 1 (TDP1): qHTS in cells in absence of CPT | DT40 Tdp1-/- hTDP1 cells, no CPT, ATP luminescence, 48 h | Potency, µM (doses to about 46.2 µM), for the others: top-dose activity change, negative = growth inhibition, actives largely listed as inhibitors | actives 15% (n = 420,000); further: potency means the concentration at half of the fitted maximal effect; nearly all actives have a fitted effect of over 55% in size
#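 Growth kinetics read by CellTiter-Glo luminescence after ≥48 hr at 37 °C. Cells: DT40 Tdp1-/- stably carrying human TDP1, 400 per well, compound exposure in the absence of CPT (DMSO vehicle).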
# HT1080NT lethal: kills 2HG-producing HT-1080-NT fibrosarcoma cells | HT-1080-NT fibrosarcoma viability, CellTiter-Glo ATP luminescence, 48 h | Potency, µM (series often up to 46.1 µM), inactives show at the highest dose activity, negative = less viability, most hits filed as cytotoxic | actives 1.6% (n = 360,000);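 further: NT is the 2HG producing partner of a matched IDH1 knockdown line; potency means the concentration at half of the fitted maximal effect; 0% = DMSO-treated cells and -100% = media-only wells without cells; nearly all actives have a fitted effect of over 55% in size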
#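 Toxicity toward the 2HG-producing NT line was scored as %Activity, normalised to DMSO and no-cell wells, from CellTiter-Glo luminescence after 48 hours' treatment.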
# DT40 TDP1 CPT: growth inhibition of DT40 Tdp1-/-;hTDP1 cells with camptothecin (screen for TDP1 inhibitors); AID 686979; actives 12% (n = 420,000); chicken DT40 Tdp1-/-;hTDP1 cells + 20 nM CPT, ATP luminescence, 48 h; Potency, µM (highest dose often 46.2 µM), without a hit: top-dose activity change, negative = growth inhibition, most hits filed as inhibitors; further: potency means the concentration at half of the fitted maximal effect; nearly all actives have a fitted effect of over 55% in size
#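 Chicken DT40 Tdp1-/- cells stably complemented with human TDP1 were seeded at 400 cells/well in medium containing 20 nM camptothecin, exposed to pin-transferred compounds, and grown at 37 °C for at least 48 hr. Viability was read as ATP luminescence.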
# IL1B secr inh: inflammasome signaling inhibition, IL-1 beta readout; activity change, % at 57.5 µM; actives 4.7% (n = 360,000); THP-1 LPS/ATP IL-1B secretion, AlphaLISA, 16 h; active compounds read low; in the data active means activity change below about -50%; inconclusive means mostly about -30% to -49%
#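 Secreted IL-1B measured by AlphaLISA bead assay after 16 h compound exposure of THP-1 cells; compounds (final up to 57.5 uM) added 1 h before LPS (250 ng/mL) and ATP (1.25 mM) stimulation; lower signal means less secretion.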
# HT1080 IDH1KD tx: toxicity to HT-1080 IDH1 knockdown cells (counter line); HT-1080 IDH1 knockdown viability, ATP luminescence, 48 h; Potency, µM (doses to about 46.1 µM), for inactives: top-dose activity, negative = toxicity, actives largely listed as cytotoxic; actives 2% (n = 360,000); AID 686971;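 further: potency means the concentration at half of the fitted maximal effect; 0% = DMSO wells and -100% = cell-free medium wells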
#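 Assay cells: HT-1080 with IDH1 knockdown, 750 per well, RPMI/5% FBS. Exposure: 48 h at 37 °C following 2 h pre-incubation. Read: CellTiter-Glo luminescence; fitted concentration-response, curve class assigned.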
# ELG1 DNA repair: blocks ELG1-dependent DNA repair in HEK293T cells; Potency, µM (doses to about 46.1 µM), inactives show at the top dose activity change, negative = inhibition, most hits filed as inhibitors; actives 2.3% (n = 330,000); HEK293T ELG1-luciferase reporter, luminescence, 16 h; DNA damage induced by 5-fluorouridine; further: potency means the concentration at half of the fitted maximal effect; nearly all actives have a fitted effect of over 55% in size
#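 Cells (2,000 per well) received 5-fluorouridine plus test compound or DMSO and were incubated 16 hr at 37 °C, 5% CO2. Luciferase activity was read by luminescence 30 min after ONE-Glo addition; signal suppression marked inhibition of damage-induced ELG1 function.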
# The depositor's hits bear a star; u = inconclusive; x = not tested or not shown; ! = repeats disagree; [ ] = remark or other dose. This is a sample that favours compounds with a hit; in the whole collection about 19% have one here. Unless noted, the call rests on the fitted dose curve; in most records, active means well fitted curve in the direction sought with a large enough effect; inconclusive means small, poorly fitted or top-dose-only effect, or another doubt; inactive means no such curve, though single readings can be large; an effect the other way counts as inactive or inconclusive. Unless noted, on the % scale 0 is the no-effect control and ±100 the full control effect.
SMILES,DT40 TDP1 no CPT,HT1080NT lethal,DT40 TDP1 CPT,IL1B secr inh,HT1080 IDH1KD tx,ELG1 DNA repair
O=C(Nc1ccc2nc(SCc3ccccc3)sc2c1)c1cccc(F)c1,-26.2%,x,-27.4%,x,x,x
Cc1cc(=O)n2nc(N3CCCC(C(=O)NCc4ccco4)C3)sc2n1 (configuration not stated),0.7%,10.1%,1.2%,-4.7,18.2%,17.1%
Cc1onc(-c2ccccc2)c1C(=O)Nc1ccc(S(=O)(=O)N2CCOCC2)cc1,23.1µM*,0.0%,u,-0.8,-3.1%,0.9%
c1ccc2c(-c3cc(C4CCNCC4)[nH]n3)cccc2c1,u,23.1µM*,20.6µM*,-24.7,20.6µM*,-13.0%
Cc1cccc(N2CCN(C(=O)c3ccccc3SCC(=O)N3CCCC3)CC2)c1C,13µM*,-3.8%,9.2µM*,0.0,-5.1%,u
CCOc1ccc(NC(=O)C(=O)NCCN2CCN(S(=O)(=O)c3ccc(C)cc3)CC2)cc1,9.2µM*,1.7%,u,0.0,-12.4%,u
Cc1ccc(Sc2ccc(/C=C3/C(=O)NN(c4ccccc4)C3=O)o2)cc1,16.4µM*,0.0%,u,-24.2,0.7%,23.5%
Cc1ccccc1OCc1nc(-c2ccc(NC(=O)c3ccc4c(c3)OCO4)cc2)no1,23.1µM*,20.6µM*,u,13.3,20.6µM*,u
CCN(CC)S(=O)(=O)c1ccc(N2CCN(c3ccccc3O)CC2)nc1,20.6µM*,u,u,-5.0,-27.1%,-19.8%
COc1ccccc1COCC(O)CN1CCCCC1CO (configuration not stated),19.5%,1.7%,-19.1%,43.6,-0.5%,11.0%
Cc1ccc(NC(=O)C(CC(C)C)N2Cc3ccccc3C2=O)cc1F (configuration not stated),-2.0%,x,-16.2%,x,x,x
COc1ccc(CCNC(=O)COC(=O)COc2c(C)cc(C)cc2C)cc1OC,2.1%,7.8%,-8.7%,22.0,4.5%,21.8%
CN(C1CCCCC1)C(CNS(=O)(=O)c1ccccc1)c1ccccc1 (configuration not stated),u,3.7%,u,-20.7,1.5%,-0.4%
Cc1ccc(C(=O)NCC(=O)OCC(=O)Nc2cc(C)c(C)cc2[N+](=O)[O-])cc1,2.9%,0.9%,2.3%,7.5,1.9%,15.4%
COc1ccc(C2NC(=S)N3C(c4ccc(OC)cc4)NC(=S)N23)cc1 (configuration not stated),16.4µM*,11.2%,u,0.0,11.3%,u
CC(C)NC(=O)COC(=O)c1ccccc1OCC(=O)Nc1ccc(Br)cc1,-3.5%,-24.0%,-56.7%,x,-9.6%,x
CC(C(=O)NCc1ccccc1)N1Cc2ccccc2C1=O (configuration not stated),-10.0%,x,7.5%,x,x,x
Cc1ccc(Nc2cc(C)nc3ccccc23)c(C)c1,11.6µM*,u,11.6µM*,-94.5*,u,x
COC(=O)[C@@H]1CCCN1Cc1ccc2c(c1)CN(Cc1ccc3c(c1)CCCN3C)CCO2,-2.0%,x,11.4%,x,x,x
